Test [1] deals with Plasmodium falciparum Sir2 (PF13_0152, Sir2A). Description: pfSir2 binders on small-molecule microarrays, primary screen, biochemical, small-molecule microarray, 635 nm fluorescence (AID 1098).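 Further: score merges spot fluorescence intensity with its signal-to-noise ratio.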 The conditions noted are these: small-molecule microarray binding, fluorescence 635 nm; higher = more signal.
Test [2] in a line: small-molecule microarray binders of probe aDKK1, primary screen, biochemical, biotinylated probe, 635/667 nm fluorescence (AID 1099).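 Further: score merges 667nm spot fluorescence with signal to noise across triplicate slides.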 The settings on record: higher = more signal.
Test [3] is described as follows: small-molecule microarray binders of probe aCHRDL2, primary screen, biochemical, biotinylated probe, 635/667 nm fluorescence (AID 1100). The settings on record: higher = more signal.
A short description of test [4]: splicing luciferase reporter signal modulators, primary screen, spliceosome inhibition project, cell-based, HEK293, splice +/- reporter (AID 1101).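 Further: HEK293 cells carrying a splicing-competent luciferase reporter gene; test concentration not given here.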 The settings on record: luminescence, 24 h, higher = more signal, called active from +8 up or from −8 down. For orientation: A reporter such as luciferase makes a cellular process visible.
Test [5] deals with Fibroblast growth factor 10 (Homo sapiens) (UniProt O15520). The test can be described thus: FGF10 binders on small-molecule microarrays, primary screen, biochemical, small-molecule microarray, 635 nm fluorescence (AID 1102). The settings on record: FGF10 binding, fluorescence 635 nm, higher = more signal.
Fibroblast growth factor 10 (Homo sapiens), sequence (O15520 whole entry, looked up): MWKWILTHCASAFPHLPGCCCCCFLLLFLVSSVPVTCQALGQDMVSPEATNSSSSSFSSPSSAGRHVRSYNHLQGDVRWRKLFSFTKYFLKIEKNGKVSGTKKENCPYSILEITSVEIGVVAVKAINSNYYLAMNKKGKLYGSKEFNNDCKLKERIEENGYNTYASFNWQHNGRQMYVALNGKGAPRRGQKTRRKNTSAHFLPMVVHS
Test [6] has as its system glycogen synthase kinase-3 (GSK3A per assay name; protocol says GSK3B). Description: GSK3 binders on small-molecule microarrays, primary screen, biochemical, small-molecule microarray, 635 nm fluorescence, GSK3A (AID 1103). Further: the record names both GSK3A and GSK3B. The settings on record: small-molecule microarray binding, fluorescence 635 nm; higher = more signal.
In test [7] the target is Epidermal growth factor receptor (Homo sapiens) (UniProt P00533). The test can be described thus: EGFR binders on small-molecule microarrays, primary screen, biochemical, small-molecule microarray, 635 nm fluorescence (AID 1104).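 Further: score merges 667 nm emission intensity with spot signal to noise over triplicate slides.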 The conditions noted are these: EGFR binding, higher = more signal.
Epidermal growth factor receptor (Homo sapiens), sequence (P00533 whole entry, looked up): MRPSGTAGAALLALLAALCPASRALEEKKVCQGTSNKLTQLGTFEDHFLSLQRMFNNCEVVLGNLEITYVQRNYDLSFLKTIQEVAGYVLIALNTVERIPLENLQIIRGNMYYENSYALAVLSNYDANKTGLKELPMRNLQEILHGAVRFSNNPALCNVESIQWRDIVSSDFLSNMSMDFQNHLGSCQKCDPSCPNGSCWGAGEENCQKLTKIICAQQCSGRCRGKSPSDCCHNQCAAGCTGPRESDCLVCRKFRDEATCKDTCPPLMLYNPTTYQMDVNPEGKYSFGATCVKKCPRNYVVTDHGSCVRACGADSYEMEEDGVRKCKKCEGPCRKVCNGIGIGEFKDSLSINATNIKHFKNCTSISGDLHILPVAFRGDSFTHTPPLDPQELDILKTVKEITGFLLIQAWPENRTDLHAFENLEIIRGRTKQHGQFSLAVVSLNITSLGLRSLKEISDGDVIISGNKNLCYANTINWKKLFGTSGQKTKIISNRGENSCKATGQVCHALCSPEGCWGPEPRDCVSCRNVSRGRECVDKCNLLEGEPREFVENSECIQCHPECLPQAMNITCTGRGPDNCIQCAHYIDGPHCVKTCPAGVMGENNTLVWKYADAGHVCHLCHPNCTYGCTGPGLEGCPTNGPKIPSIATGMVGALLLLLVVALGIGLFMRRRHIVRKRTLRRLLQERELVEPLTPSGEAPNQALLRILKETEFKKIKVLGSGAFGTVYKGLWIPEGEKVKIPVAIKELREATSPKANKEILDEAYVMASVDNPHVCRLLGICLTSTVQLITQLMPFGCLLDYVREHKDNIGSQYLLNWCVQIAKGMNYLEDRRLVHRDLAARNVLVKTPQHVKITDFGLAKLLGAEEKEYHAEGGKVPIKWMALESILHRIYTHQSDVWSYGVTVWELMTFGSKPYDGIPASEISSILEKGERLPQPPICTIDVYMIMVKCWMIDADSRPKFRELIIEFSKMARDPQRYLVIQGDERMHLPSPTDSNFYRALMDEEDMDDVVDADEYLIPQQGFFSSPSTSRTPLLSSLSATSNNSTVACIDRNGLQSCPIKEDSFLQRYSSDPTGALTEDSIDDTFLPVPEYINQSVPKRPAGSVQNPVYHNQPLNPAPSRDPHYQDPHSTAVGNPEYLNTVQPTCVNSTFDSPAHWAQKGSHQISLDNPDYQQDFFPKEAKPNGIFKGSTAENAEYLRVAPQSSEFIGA
Test [8] has as its target Follistatin-related protein 3 (Homo sapiens) (UniProt O95633). The test can be described thus: FSTL3 binders on small-molecule microarrays, primary screen, biochemical, small-molecule microarray, 635 nm fluorescence (AID 1105).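 Further: score merges emission near 667 nm and signal to noise per printed spot across three slides.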 The settings on record: FSTL3 binding, higher = more signal.
Test [9] concerns the target Dickkopf-related protein 1 (Homo sapiens) (UniProt O94907). Description: DKK1 binders on small-molecule microarrays, primary screen, biochemical, small-molecule microarray, 635 nm fluorescence scan (AID 1106).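 Further: score merges emission near 667 nm with signal to noise over three replicate slides.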 The settings on record: DKK1 binding, higher = more signal.
Test [10] relates to Inhibin beta A chain (activin A). The test can be described thus: INHBA (activin A) binders on microarrays, primary screen, biochemical, small-molecule microarray, 635 nm fluorescence scan (AID 1107).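 Further: mouse activin A protein probed at 4.33 µg/mL on printed slides; score merges bound-protein fluorescence near 667 nm with spot signal-to-noise.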 The conditions noted are these: small-molecule microarray binding, higher = more signal.
Test [11] relates to Human papillomavirus type 1a protein E7 (residues 44-93). The test can be described thus: HPV1a E7 fragment binders on microarrays, primary screen, biochemical, small-molecule microarray, residues 44-93, 635 nm fluorescence (AID 1108).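 Further: E7 fragment applied at 1 µg/mL in TBST for 1 h at 4 C; score combines spot fluorescence with its signal to noise ratio.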 The settings on record: small-molecule microarray binding, fluorescence 635 nm; higher = more signal.
Test [12] in a line: modulators of HCV replicon luciferase signal, primary screen, HCV replication inhibitor project, Huh7 cells, luciferase reporter (AID 1109).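 Further: huh7 hepatoma cells harbouring a luciferase neomycin HCV replicon reporter; luciferase luminescence as measure of HCV replicon replication; test concentration not given here.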 The conditions noted are these: 48 h, higher = more signal.
In test [13] the target is Left-right determination factor 2 (Homo sapiens) (UniProt O00292). Description: LEFTY2 binders on small-molecule microarrays, primary screen, biochemical, small-molecule microarray, 635 nm fluorescence scan (AID 1110). The settings on record: LEFTY2 binding, higher = more signal.
Left-right determination factor 2 (Homo sapiens), sequence (O00292 whole entry, looked up): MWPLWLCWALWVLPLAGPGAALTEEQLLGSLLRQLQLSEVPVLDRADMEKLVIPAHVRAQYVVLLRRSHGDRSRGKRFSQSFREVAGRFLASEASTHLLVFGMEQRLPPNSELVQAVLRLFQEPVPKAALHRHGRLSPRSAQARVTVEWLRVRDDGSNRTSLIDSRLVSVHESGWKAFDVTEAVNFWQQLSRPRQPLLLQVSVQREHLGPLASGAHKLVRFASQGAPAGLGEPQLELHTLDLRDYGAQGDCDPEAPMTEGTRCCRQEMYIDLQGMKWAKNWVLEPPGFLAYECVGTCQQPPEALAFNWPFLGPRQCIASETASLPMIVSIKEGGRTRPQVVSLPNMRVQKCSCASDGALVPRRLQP
Test [14] has as its target Calmodulin-1 (Homo sapiens) (UniProt P0DP23). The test can be described thus: CALM1 binders on microarrays, EGTA buffer, profiling panel, biochemical, small-molecule microarray, Cy5-labelled CALM1 (AID 1111).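 Further: labelled calmodulin applied in Tris saline Tween buffer holding calcium plus EGTA and DTT.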 The conditions noted are these: Cy5-CALM1 binding fluorescence, higher = more signal.
Test [15] shares this target. Description: calcium-bound CALM1 binders on microarrays, profiling panel, artefact control for SMM control-protein annotation, biochemical, small-molecule microarray, Cy5-labelled CALM1, plus calcium (AID 1112).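 Further: score merges spot fluorescence with signal to noise from triplicate slides.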 The conditions noted are these: Cy5-CALM1 binding fluorescence, higher = more signal.
Test [16] in a line: small-molecule microarray binders of probe aWnt5a, primary screen, biochemical, biotinylated probe, 635/667 nm fluorescence (AID 1113).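 Further: score merges 667 nm fluorescence intensity with signal-to-noise per printed feature.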 The conditions noted are these: higher = more signal.
A short description of test [17]: small-molecule microarray binders of probe aShh, primary screen, biochemical, biotinylated probe, 635/667 nm fluorescence (AID 1114).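 Further: probe is biotin-labelled aShh protein from a stem cell growth factor screen; measures binding of labelled protein to compounds printed on the slide; score merges feature fluorescence at 667 nm with signal-to-noise.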 The conditions noted are these: higher = more signal.
A short description of test [18]: small-molecule microarray binders of probe aNog, primary screen, biochemical, biotinylated probe, 635/667 nm fluorescence (AID 1115).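 Further: probe is biotinylated aNog protein used at 0.15 µg/mL for 1 h at 4 C; z-score combines 667 nm fluorescence of each spot with its signal to noise.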 The settings on record: higher = more signal.
For test [19], the target named is Torsin-1A-interacting protein 1 (Homo sapiens) (UniProt Q5JTV8). The test can be described thus: LAP1 binders from COS7 cell lysate, primary screen, small-molecule microarray, 635/667 nm fluorescence (AID 1116). The settings on record: COS7-hLAP1 lysate binding, 635 nm fluorescence, higher = more signal.
Torsin-1A-interacting protein 1 (Homo sapiens), sequence (Q5JTV8 whole entry, looked up): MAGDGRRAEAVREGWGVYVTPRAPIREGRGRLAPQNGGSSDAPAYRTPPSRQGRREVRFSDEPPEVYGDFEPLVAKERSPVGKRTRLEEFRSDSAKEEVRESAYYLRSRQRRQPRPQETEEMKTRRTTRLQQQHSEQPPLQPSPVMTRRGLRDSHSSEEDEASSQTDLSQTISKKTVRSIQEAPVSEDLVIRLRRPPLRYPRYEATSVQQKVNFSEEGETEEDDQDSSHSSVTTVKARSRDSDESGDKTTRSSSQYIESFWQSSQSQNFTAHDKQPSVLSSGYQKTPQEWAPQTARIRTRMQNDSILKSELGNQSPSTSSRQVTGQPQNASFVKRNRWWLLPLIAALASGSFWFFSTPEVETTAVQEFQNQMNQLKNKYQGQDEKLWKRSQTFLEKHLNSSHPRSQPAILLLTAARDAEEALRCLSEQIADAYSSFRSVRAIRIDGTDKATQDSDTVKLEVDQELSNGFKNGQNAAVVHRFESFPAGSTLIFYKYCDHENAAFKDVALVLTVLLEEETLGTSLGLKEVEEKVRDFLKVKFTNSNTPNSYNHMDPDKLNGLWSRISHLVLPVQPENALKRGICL
The target of test [20] is Alpha-bungarotoxin (Bungarus multicinctus) (UniProt P60615). Description: alpha-bungarotoxin binders on microarray, profiling panel, artefact control for SMM control protein annotation, biochemical, small-molecule microarray, Alexa647 label, 635/667 nm fluorescence (AID 1117). The conditions noted are these: alpha-BTX-A647 binding fluorescence, higher = more signal.
Alpha-bungarotoxin (Bungarus multicinctus), sequence (P60615 whole entry, looked up): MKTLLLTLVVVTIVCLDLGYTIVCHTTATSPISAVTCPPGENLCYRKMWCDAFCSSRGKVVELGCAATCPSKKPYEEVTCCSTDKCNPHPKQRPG

Where “and” joins values, the source holds several entries; their conditions need not be identical. Equal values may be shown once. Calls of active or inactive are those of the source.

Follistatin-related protein 3 (Homo sapiens), sequence (O95633 whole entry, looked up): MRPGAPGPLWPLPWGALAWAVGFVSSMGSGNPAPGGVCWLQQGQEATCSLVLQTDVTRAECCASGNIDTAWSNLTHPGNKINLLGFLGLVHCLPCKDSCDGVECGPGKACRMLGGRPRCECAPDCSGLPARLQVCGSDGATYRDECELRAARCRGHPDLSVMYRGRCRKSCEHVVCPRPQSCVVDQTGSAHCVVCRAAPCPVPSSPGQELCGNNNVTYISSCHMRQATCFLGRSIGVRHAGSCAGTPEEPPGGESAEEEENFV
Dickkopf-related protein 1 (Homo sapiens), sequence (O94907 whole entry, looked up): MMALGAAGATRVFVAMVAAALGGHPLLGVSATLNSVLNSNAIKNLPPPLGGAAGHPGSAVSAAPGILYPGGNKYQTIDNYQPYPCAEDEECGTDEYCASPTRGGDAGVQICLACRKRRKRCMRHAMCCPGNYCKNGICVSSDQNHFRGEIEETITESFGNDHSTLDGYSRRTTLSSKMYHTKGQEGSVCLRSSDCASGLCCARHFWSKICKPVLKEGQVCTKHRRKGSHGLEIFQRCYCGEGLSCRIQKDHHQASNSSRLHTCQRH

Take `COc1ccc(O[C@H]2C=C[C@@H](c3ccccc3)O[C@@H]2COC(=O)CCC(C)=NO[C@H](C)c2cn([C@H](CO)Cc3ccccc3)nn2)cc1`: the composite z-score in test [1] was 0.366 and 0.205; in [2], 0.416 and -0.0879; in test [3] it was -0.305 and -0.291; in [5], -0.0593 and 0.263; in test [6], -0.018 and 0.173; in [7], 0.188 and 0.353. For the same molecule, the composite z-score in test [8] is 0.73 and 0.397; in test [9], 1.12 and 1.39; in test [10], 0.164 and 0.485; in test [11], -0.0009 and -0.0146; in test [13], 0.195 and 0.439; in [14], -0.223 and -0.233. Also, the composite z-score in test [15] was -0.232 and -0.239; in test [16], -0.132 and 0.205; in test [17] it was -0.0553 and -0.129; in [18] it was -0.0827 and 0.96; in test [19], 0.14 and 0.392; in test [20] it was 0.211 and 0.231. For the same molecule, the z-score in [4] was -0.643 (inactive) and -1.07 (inactive); in [12], -1.99 and -2.59.
Regarding `CCCC[C@@H]1CN2[C@@H](CC[C@@H](C)[C@@H]2c2ccc(Br)cc2)C(=O)O1`, the composite z-score in [1] is 0.469 and 0.883; in [2], -0.13 and -0.277; in test [3], -0.455 and -0.254; in [5], 0.979 and 0.906; in [6] it was 0.521 and 0.0677; in test [7], 0.183 and -0.121. In addition, the composite z-score in test [8] was 0.516 and 0.351; in test [9] it was 0.272 and 0.136; in test [10], 0.488 and -0.0019; in test [11], 1.27 and 1.07; in [13], 0.379 and 0.292; in test [14], 0.0614 and 0.32. For the same molecule, the composite z-score in test [15] was -0.242 and -0.217; in test [16], -0.152 and -0.13; in test [17], 0.0756 and -0.0553; in test [18], -0.198 and 0.121; in test [19], 0.0865 and -0.0158; in [20], 0.439 and 0.105. Further, the z-score in [4] is 0.33 (inactive) and 0.758 (inactive); in test [12] it was -1.44 and -0.195.
On to `C=CCN(CCCCC)C(=O)C1N(c2ccc(CCO)cc2)C(=O)C2C(C(=O)O)C3C=CC21O3` (stereo not given), for which the composite z-score was 0.122 and -0.0398 in test [1]; -0.244 and -0.184 in [2]; 0.976 and 0.99 in test [3]; -1.01 and -1.64 in test [5]; -1.29 and -1.34 in test [6]; -1.23 and -1.1 in test [7]. Besides, the composite z-score in test [8] is -0.937 and -1.43; in test [9], -1.6 and -1.19; in test [10] it was -1.49 and -1.34; in [11], -0.351 and -0.928; in [13] it was -2.25 and -3.05; in test [14], -1.51 and -0.989. The composite z-score in [15] was -0.455 and -0.143; in test [16], -0.23 and -0.316; in test [17] it was -0.0769 and -0.0866; in test [18], -0.387 and -0.332; in test [19] it was 0.143 and 0.422; in test [20] it was -2.97 and -1.37. For the same molecule, the z-score is -0.296 (inactive) and 0.494 (inactive) in test [4]; 0.471 and -0.235 in test [12].
Turning to `COC(=O)C1=C2N(Cc3ccccc3)C(C)=C(C(=O)OC)[C@@H](c3ccccc3)N2C(=O)[C@](O)(C(=O)OC)C1`, the composite z-score in test [1] is 0.271 and 0.0802; in test [2], -0.17 and -0.241; in test [3], -0.684 and -0.512; in test [5] it was 0.622 and 0.395; in [6], 0.943 and 0.479; in [7], 0.273 and 0.585. For the same molecule, the composite z-score in test [8] is 0.963 and 0.359; in [9] it was 0.916 and 0.574; in [10], -0.146 and 0.22; in test [11], -0.101 and 0.137; in test [13], 0.198 and 0.531; in test [14], 0.225 and -0.29. Further, the composite z-score in [15] is -0.803 and -0.391; in test [16], -0.169 and -0.237; in test [17], -0.214 and -0.0914; in test [18], -0.18 and 0.162; in [19], -0.203 and 1.01; in [20] it was 0.661 and 0.171. The z-score is -0.229 (inactive) and 0.213 (inactive) in test [4]; 0.591 and 0.406 in test [12].
Turning to `Cc1cc2c(nc1C)CCCN2CC(O)CN1CCCc2nc(-c3ccc(Br)cc3)ccc21` (stereo not given), the composite z-score was 1.16 and 0.822 in [1]; 0.116 and 1.46 in test [2]; 0.334 and 0.608 in [3]; 1.21 and 1.31 in test [5]; 1.29 and 1.14 in test [6]; 0.852 and 1.05 in test [7]. The composite z-score in [8] was 1.43 and 1.25; in test [9], 1.06 and 1.08; in [10], 1.33 and 1.31; in [11], 1.32 and 1.19; in [13], 0.917 and 0.75; in [14], 0.645 and 1.01. In addition, the composite z-score in [15] is -0.0329 and 0.151; in [16], 0.361 and 0.499; in test [17], 0.641 and 1.58; in [18], 0.676 and 1.1; in test [19] it was 0.126 and 1.1; in test [20], 1.92 and 2.78. For the same molecule, the z-score is -0.605 (inactive) and -0.58 (inactive) in [4]; -1.3 and -2.09 in [12].

The values above are taken from PubChem BioAssay.
